# Several values for one entry are separate records, joined by “and”; a condition that tells them apart may be missing. Identical values can stand only once. About 2,000 (36%) of roughly 5,500 compounds were called active. Inconclusive results (about 18%) are left out. Cut-off read from the data, not from the text of the source: active = normalized growth mostly below about 0.91 (no sharp cut-off); inconclusive = no clear call, values can overlap the other calls; inactive = mostly above about 0.92. Some of the results follow.
# Test: chemical genetic growth profiling, strain panel (AID 1159580);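 note: tested at 20 µM; growth read once vehicle control cultures reached saturation at 30 °C; 1 = growth at the plate median or of vehicle wells; lower values mean less growth of the strain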
# Conditions: S. cerevisiae deletion strains, growth OD
smiles,measurement,setting,value
O=NN(CCCl)C(=O)NCCCl,normalized growth,"locus YAL021C, strain ccr4, stronger effect = lower value",0.923 (inactive)
same,normalized growth,"locus YAL026C, strain drs2, stronger effect = lower value",0.955 (inactive)
same,normalized growth,"locus YAL030W, strain snc1, stronger effect = lower value",0.958 (inactive)
same,normalized growth,"locus YAL040C, strain CLN3, stronger effect = lower value",0.974 (inactive)
same,normalized growth,"locus YBL061C, strain skt5, stronger effect = lower value",0.942 (inactive)
same,normalized growth,"locus YBR009C, strain hhf1, stronger effect = lower value",0.912 (inactive)
same,normalized growth,"locus YBR021W, strain FUR4, stronger effect = lower value",0.954 (inactive)
same,normalized growth,"locus YBR023C, strain chs3, stronger effect = lower value",0.942 (inactive)
same,normalized growth,"locus YBR171W, strain sec66, stronger effect = lower value",0.92 (inactive)
same,normalized growth,"locus YBR229C, strain ROT2, stronger effect = lower value",0.986 (inactive)
same,normalized growth,"locus YBR231C, strain swc5, stronger effect = lower value",0.604 (active)
same,normalized growth,"locus YBR279W, strain paf1, stronger effect = lower value",0.929 (active)
same,normalized growth,"locus YCL011C, strain gbp2, stronger effect = lower value",0.902 (active)
same,normalized growth,"locus YCL016C, strain dcc1, stronger effect = lower value",0.847 (active)
same,normalized growth,"locus YCL029C, strain bik1, stronger effect = lower value",0.995 (inactive)
same,normalized growth,"locus YCL061C, strain MRC1, stronger effect = lower value",0.916 (active)
same,normalized growth,"locus YCL069W, strain vba3, stronger effect = lower value",0.962 (inactive)
same,normalized growth,"locus YCR088W, strain abp1, stronger effect = lower value",0.958 (inactive)
same,normalized growth,"locus YDL005C, strain med2, stronger effect = lower value",0.958 (inactive)
same,normalized growth,"locus YDL035C, strain GPR1, stronger effect = lower value",0.909 (inactive)
same,normalized growth,"locus YDL040C, strain nat1, stronger effect = lower value",0.959 (inactive)
same,normalized growth,"locus YDL074C, strain BRE1, stronger effect = lower value",0.93 (inactive)
same,normalized growth,"locus YDL101C, strain DUN1, stronger effect = lower value",0.964 (inactive)
same,normalized growth,"locus YDL134C, strain PPH21, stronger effect = lower value",0.979 (inactive)
same,normalized growth,"locus YDL185W, strain tfp1, stronger effect = lower value",0.98 (inactive)
same,normalized growth,"locus YDL192W, strain arf1, stronger effect = lower value",0.976 (inactive)
same,normalized growth,"locus YDR001C, strain nth1, stronger effect = lower value",0.96 (inactive)
same,normalized growth,"locus YDR069C, strain doa4, stronger effect = lower value",0.95 (inactive)
same,normalized growth,"locus YDR101C, strain arx1, stronger effect = lower value",0.994 (inactive)
same,normalized growth,"locus YDR137W, strain rgp1, stronger effect = lower value",0.943 (inactive)
same,normalized growth,"locus YDR150W, strain NUM1, stronger effect = lower value",1.01 (inactive) and 0.989 (inactive)
same,normalized growth,"locus YDR159W, strain sac3, stronger effect = lower value",0.855 (active)
same,normalized growth,"locus YDR162C, strain NBP2, stronger effect = lower value",0.988 (inactive)
same,normalized growth,"locus YDR195W, strain ref2",0.997 (inactive)
same,normalized growth,"locus YDR297W, strain sur2, stronger effect = lower value",0.965 (inactive)
same,normalized growth,"locus YDR318W, strain mcm21, stronger effect = lower value",0.966 (inactive)
same,normalized growth,"locus YDR334W, strain swr1, stronger effect = lower value",0.876 (active)
same,normalized growth,"locus YDR335W, strain msn5, stronger effect = lower value",0.96 (inactive)
same,normalized growth,"locus YDR388W, stronger effect = lower value",0.983 (inactive)
same,normalized growth,"locus YDR392W, strain spt3, stronger effect = lower value",0.562 (active)
same,normalized growth,"locus YDR502C, strain sam2, stronger effect = lower value",0.881 (active)
same,normalized growth,"locus YEL003W, strain gim4, stronger effect = lower value",0.803 (active)
same,normalized growth,"locus YEL037C, strain rad23, stronger effect = lower value",0.94 (inactive)
same,normalized growth,"locus YEL061C, strain CIN8 (second series), stronger effect = lower value",0.952 (inactive)
same,normalized growth,"locus YEL061C, strain CIN8, stronger effect = lower value",1.04 (inactive)
same,normalized growth,"locus YER002W, strain NOP16, stronger effect = lower value",1.02 (inactive)
same,normalized growth,"locus YER015W, strain faa2, stronger effect = lower value",0.899 (active)
same,normalized growth,"locus YER016W, strain bim1, stronger effect = lower value",0.875 (active)
same,normalized growth,"locus YER110C, stronger effect = lower value",0.986 (inactive)
same,normalized growth,"locus YER111C, strain swi4, stronger effect = lower value",0.958 (inactive)
same,normalized growth,"locus YER155C, strain BEM2 (second series), stronger effect = lower value",0.583 (active)
same,normalized growth,"locus YER155C, strain BEM2, stronger effect = lower value",1 (inactive)
same,normalized growth,"locus YER167W, strain BCK2, stronger effect = lower value",1.02 (inactive)
same,normalized growth,"locus YFR010W, strain ubp6, stronger effect = lower value",0.836 (active)
same,normalized growth,"locus YGL078C, strain dbp3, stronger effect = lower value",0.912 (active)
same,normalized growth,"locus YGL086W, strain mad1, stronger effect = lower value",0.956 (inactive)
same,normalized growth,"locus YGL167C, strain pmr1, stronger effect = lower value",0.959 (inactive)
same,normalized growth,"locus YGL173C, strain kem1, stronger effect = lower value",0.922 (inactive)
same,normalized growth,"locus YGL227W, strain vid30, stronger effect = lower value",0.925 (inactive)
same,normalized growth,"locus YGL240W, strain doc1, stronger effect = lower value",0.682 (active)
same,normalized growth,"locus YGL248W, strain PDE1, stronger effect = lower value",0.943 (inactive)
same,normalized growth,"locus YGL253W, strain hxk2, stronger effect = lower value",0.985 (inactive)
same,normalized growth,"locus YGR078C, strain PAC10, stronger effect = lower value",0.991 (inactive)
same,normalized growth,"locus YGR135W, strain pre9, stronger effect = lower value",0.846 (active)
same,normalized growth,"locus YGR229C, strain SMI1, stronger effect = lower value",0.823 (inactive)
same,normalized growth,"locus YGR252W, strain gcn5, stronger effect = lower value",0.777 (inactive)
same,normalized growth,"locus YHR013C, strain ard1, stronger effect = lower value",0.64 (active)
same,normalized growth,"locus YHR027C, strain rpn1, stronger effect = lower value",0.948 (inactive)
same,normalized growth,"locus YHR030C, strain SLT2, stronger effect = lower value",1.03 (inactive) and 0.315 (active)
same,normalized growth,"locus YHR079C, strain IRE1 (second series), stronger effect = lower value",0.988 (inactive)
same,normalized growth,"locus YHR079C, strain IRE1, stronger effect = lower value",0.298 (active)
same,normalized growth,"locus YHR094C, strain hxt1, stronger effect = lower value",0.994 (inactive)
same,normalized growth,"locus YHR129C, strain ARP1, stronger effect = lower value",0.991 (inactive)
same,normalized growth,"locus YHR142W, strain chs7, stronger effect = lower value",0.87 (active)
same,normalized growth,"locus YHR200W, strain rpn10, stronger effect = lower value",0.958 (inactive)
same,normalized growth,"locus YIL066C, strain RNR3, stronger effect = lower value",0.994 (inactive)
same,normalized growth,"locus YIL073C, strain SPO22, stronger effect = lower value",0.928 (inactive)
same,normalized growth,"locus YIL125W, strain kgd1, stronger effect = lower value",0.926 (active)
same,normalized growth,"locus YIR030C, strain dcg1, stronger effect = lower value",0.991 (inactive)
same,normalized growth,"locus YJL092W, strain hpr5, stronger effect = lower value",0.922 (inactive)
same,normalized growth,"locus YJL095W, strain BCK1 (second series), stronger effect = lower value",0.963 (inactive)
same,normalized growth,"locus YJL095W, strain BCK1, stronger effect = lower value",0.928 (inactive) and 0.341 (active)
same,normalized growth,"locus YJL115W, strain asf1, stronger effect = lower value",0.923 (inactive)
same,normalized growth,"locus YJL129C, strain trk1, stronger effect = lower value",0.759 (active)
same,normalized growth,"locus YJL134W, strain LCB3, stronger effect = lower value",0.997 (inactive)
same,normalized growth,"locus YJL154C, strain vps35, stronger effect = lower value",0.975 (inactive)
same,normalized growth,"locus YJL164C, strain tpk1, stronger effect = lower value",0.878 (active)
same,normalized growth,"locus YJL166W, strain qcr8, stronger effect = lower value",0.923 (inactive)
same,normalized growth,"locus YJL168C, strain set2, stronger effect = lower value",1 (inactive)
same,normalized growth,"locus YJL187C, strain SWE1 (second series), stronger effect = lower value",1 (inactive)
same,normalized growth,"locus YJL187C, strain SWE1, stronger effect = lower value",0.944 (inactive)
same,normalized growth,"locus YJR043C, strain POL32, stronger effect = lower value",0.74 (active)

# Reference: PubChem BioAssay AID1159580 (chemical genetic matrix, 2015)
